Here are results for 40 sequences from the supplement of paper PMC6555819.

The subject of this assay is VDR:RXRa (NR concentration 270 nM, RXRa partner concentration 90 nM). As to the kind of experiment: PBM binding z-score (relative to random genomic background probes); higher = stronger binding; sequences stand for … in GC…GCGATTGACAGCGTAGAATGAAGG
Here is the method: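 Protein-binding microarray (Agilent 4x180K custom design, double-stranded 60-nt probes: 5' GC cap, 34-nt variable region, 24-nt constant primer region; full probe sequence given). Purified or IVT nuclear receptor:RXRα heterodimers (3:1 NR:RXRα, mostly 270:90 nM) or homodimers were incubated for 1 h in PBS with 2% milk and no ligand, then detected with Alexa488 antibodies. Fluorescence from o1-orientation probes (~5 replicates averaged) was converted to z-scores against 500 random hg19 background probes. Variable regions are seed direct-repeat (DR0–DR5) sites, all their single-nucleotide variants and half-site ablations.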
In turn, CTCGAAAGGTCGGTTGAGGTGAGCATACGGATAA came in with a PBM binding z-score of 2.26.

In turn, TCTTGTAGATCAACAGGAGGTTAAGAATGATCGA gave a PBM binding z-score of 0.56.

Regarding CAAACTAGCTCACCGGAAGGTCAAAGTCCGCATG, the PBM binding z-score came to 2.8.

CGTCCAAGGTCATAGGAGGTCAGTGATGACAGAT displayed a PBM binding z-score of 6.43.

GGAACGAGGGCATTCGAGTTGATACCATGGCGAT: the PBM binding z-score came to 3.67.

Regarding TAGCCTTGGTCATTCAGGGGCCAGTATAGAAAGC, the PBM binding z-score is -0.0829.

As for GTACCAAGGTGAATGGGTCGTTGATGAGTAGGCG, the PBM binding z-score was determined as 1.06.

CAAACTTGGTCACAGAGGTCAAAGTCCGTGCGTA yielded a PBM binding z-score of 6.59.

With CCTACTGGGCCAAAAAGGTCATTAATGCCGATAA, the PBM binding z-score amounted to 4.53.

With TTACCCAGGTGAAGGTCGTTGATCCCTCTGTAGA, the PBM binding z-score was determined as 1.05.

On to AATACAGGCTCATCGTAGGCCAGAGTACGCACAG, for which the PBM binding z-score is -0.438.

Consider AGTCAAAGTTAATCTAGGTAACGTAAGATATGCT, for which the PBM binding z-score is -0.0868.

For GCAGACAGGTGAAACGCAGATAACTCAGGGTGGC, the PBM binding z-score is -0.407.

Sequence CGTCCAAGGTCAAAGGTCAGTCAAGAGATGACGG had a PBM binding z-score of 6.84.

The sequence CGTCCAAGGTCAAGGTCAGTGAGAGAGACTCGAA had a PBM binding z-score of 4.84.

GCCGCTAGGTCAACTGATGGTCAGCTAAAGCTCG: the PBM binding z-score came to 1.45.

As to CGAACCAGGTCAGAACAGGACAGTGAAGGATGAT, the PBM binding z-score stood at 1.44.

ACCTCTAGGTAAAGTTCAGTGAAAGATCGATAGA had a PBM binding z-score of 0.835.

GGAACGAGGGCATTCGAGTTGAGAGCATGGCGAT: the PBM binding z-score came out at 3.07.

As to CCTAGGAGGCCAATCTGGGTCACTCAAGGCTTGA, the PBM binding z-score came out at 1.21.

As to CCTTCTAGGTCAATGGTCAGCTAAAGCAGCTCGC, the PBM binding z-score is 1.16.

For the sequence CCAGACAGGTGAAACGTAACTCAGTCTGGTACGC, the PBM binding z-score was -0.217.

ATCAAAAGGTCGTGAGGTGAGTATACAGAAAGGC showed a PBM binding z-score of 3.92.

In the case of CAAACTAGGTCACAGAGATCAAAGTCCGTGCGTA, the PBM binding z-score worked out at 4.39.

In the case of ATCGAAAGGTCGAAGGTGAGGATACCCACCCGAA, the PBM binding z-score worked out at 2.71.

Regarding CTACCAACGTGAACAAGGTCGTTGATTACTATTC, the PBM binding z-score amounted to 2.05.

In turn, TGAATGAGGATAAAGATCAGGGAACGTGGCGTCG displayed a PBM binding z-score of -0.375.

Consider CCGACTGGGGCAAGGTTACCAGAACGCACAGCCA, for which the PBM binding z-score worked out at 0.0138.

GTACCAAGGTGATTAGGTCGTTGATGAGTAGGCG came in with a PBM binding z-score of 0.223.

For CCTAGTTGGACAAGGTCACACACGCTATAGGTAC, the PBM binding z-score came to 4.08.

Take AGAAGGAGGTTATTAAGATCAGGGAATTGCGGTC: the PBM binding z-score is 1.89.

Consider CCGAGTAGGTGATGGGGCATTCAGGCAACGGTGA, for which the PBM binding z-score is -0.461.

For the sequence CCTTACAGGTCACTGACAGGTTATAGCATTTGGA, the PBM binding z-score turned out to be 3.8.

Take GCAGCTAGGTCAGGTTGGTCAGCTAACGGGTACG: the PBM binding z-score is 0.358.

TGGAGTAGGTTACCAATGGGGCATTCAGCTTTCT: the PBM binding z-score turned out to be 0.293.

Sequence ACTATTAGTTGAGACGAGGGCCACCGATAGGTTG came in with a PBM binding z-score of -0.293.

Consider TCAGACAGGTAAAGGTAACTCAGGTACGCAGTCG, for which the PBM binding z-score came out at 1.44.

With ATCGAAAGGTCGCCGAGGTGAGTATACACCGTTT, the PBM binding z-score was found to be 5.39.

Take CTCGAAAGGTCGGTTGAGGTGTGTATACGGATAA: the PBM binding z-score worked out at 1.03.

CTCGAAAGGTCGGTTGAGGTGGGTATACGGATAA yielded a PBM binding z-score of 1.63.
